The source of these data is PubChem BioAssay (EPA / NIEHS).

Test [1] in a line: ATG_TAL_CIS: Attagene CIS-FACTORIAL HepG2 Assay for human TAL Basal Promoter (AID 2282966).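 Further: background control endpoint measuring basal TAL promoter reporter mRNA not a specific factor.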 Particulars: HepG2 Attagene cis-factorial TAL promoter reporter; actives raise or lower the signal. An outline of the steps:
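HepG2 cells were transiently transfected with promoter-driven multiplexed reporter units and dosed for 24 h. Reporter mRNA was measured by RT-PCR with capillary electrophoresis fluorescence; bidirectional fits used DMSO as baseline, serving as a background control.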

The nature of test [2]: ATG_TGFb_CIS: Attagene CIS-FACTORIAL HepG2 Assay for human Transforming Growth Factor (TGF) (AID 2282967). To be noted: HepG2 Attagene CIS TGFb reporter, mRNA transcription; actives raise or lower the signal. An outline of the steps: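 Transcript-level reporter readout: HepG2 transfectants, 24 h exposure, RNA to cDNA, reporter-specific PCR, fluorescent primer extension, capillary sizing against ROX standards. Gain- or loss-of-signal relative to DMSO.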

Test [3] can be described thus: ATG_VDRE_CIS: Attagene CIS-FACTORIAL HepG2 Assay for human Vitamin D Receptor Element (VDRE) (AID 2282968). To be noted: HepG2 VDRE cis-reporter transcription, actives raise or lower the signal. The gist of the method: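 Cell-based multiplexed reporter format in human liver HepG2 cells, 24 h post-dose. Fluorescence from capillary electrophoresis of reporter cDNA gives the signal, with DMSO as negative control and baseline.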

For test [4], the target named is X-box-binding protein 1 (Homo sapiens) (UniProt P17861). The experiment in a line: ATG_Xbp1_CIS: Attagene CIS-FACTORIAL HepG2 Assay for human X-box Binding Protein 1 (XBP1) (AID 2282972). To be noted: HepG2 XBP1 cis-element reporter, Attagene multiplex; actives raise or lower the signal. An outline of the steps: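 Fluorescence-labelled cDNA fragments from reporter transcripts, separated by capillary electrophoresis, give the signal. Source: HepG2 cells transfected with promoter-driven reporter units, harvested 24 h post-dose. DMSO served as reference for bidirectional curve fitting.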
Sequence of X-box-binding protein 1 (Homo sapiens) (P17861 whole entry, looked up, the tested form may be a part): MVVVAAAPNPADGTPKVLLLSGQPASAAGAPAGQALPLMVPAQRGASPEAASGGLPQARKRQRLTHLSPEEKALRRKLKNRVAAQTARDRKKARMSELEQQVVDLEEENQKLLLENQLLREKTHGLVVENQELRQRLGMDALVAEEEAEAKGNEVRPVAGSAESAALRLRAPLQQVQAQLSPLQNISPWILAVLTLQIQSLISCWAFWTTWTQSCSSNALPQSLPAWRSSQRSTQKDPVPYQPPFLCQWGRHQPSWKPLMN

Test [5] addresses Bile acid receptor (Homo sapiens) (UniProt Q96RI1). The experiment in a line: ATG_FXR_TRANS: Attagene TRANS-FACTORIAL HepG2 Assay for Farnesoid X Receptor (FXR) (AID 2282979; active means hit-call score of the fitted dose curve at least 0.9, where 1 is the maximum;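 further: hits raise reporter mRNA above DMSO so AC50 marks FXR activation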). To be noted: HepG2 Attagene TRANS FXR-GAL4 reporter transcription. The gist of the method:
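HepG2 cells transiently transfected with reporter constructs in which a chimeric FXR-GAL4 protein drives a GAL4-UAS reporter; 24 h compound exposure. Reporter mRNA measured by RT-PCR, FAM labelling, HpaI digestion and capillary electrophoresis; gain-of-signal versus DMSO.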

The nature of test [6]: ATG_M_06_TRANS: Attagene TRANS-FACTORIAL HepG2 Assay for M06 Transcription Factor (Internal Marker) (AID 2282983; active means hit-call score of the fitted dose curve at least 0.9, where 1 is the maximum). Particulars: HepG2 Attagene TRANS M06 internal marker reporter. The gist of the method:
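HepG2 cells transiently transfected with multiplexed GAL4-UAS reporter transcription units; after 24 h compound exposure, reporter mRNA measured by RT-PCR, FAM-labelled primer extension, HpaI digestion and capillary electrophoresis. Gain-of-signal fitted versus DMSO baseline; background control readout.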

Test [7] can be described thus: ATG_M_32_TRANS: Attagene TRANS-FACTORIAL HepG2 Assay for M32 Transcription Factor (Internal Marker) (AID 2282984; active means hit-call score of the fitted dose curve at least 0.9, where 1 is the maximum). Particulars: HepG2 Attagene TRANS M32 internal marker reporter. The gist of the method:
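Capillary electrophoresis of 6-FAM-labelled reporter fragments gives the signal; data fitted for gain over DMSO negative control. Source: HepG2 cells bearing transient multiple reporter transcription units, 24 h exposure.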

Test [8] deals with Nuclear respiratory factor 1 (Homo sapiens) (UniProt Q16656). The experiment in a line: ATG_NRF1_CIS: Attagene CIS-FACTORIAL HepG2 Assay for human Nuclear Respiratory Factor 1 (NRF1) Orphan Gene (AID 2282987). Particulars: HepG2 NRF1 cis-element reporter, Attagene multiplex; actives raise or lower the signal. An outline of the steps: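 Endogenous NRF1-driven reporter transcription measured in transiently transfected human HepG2 liver cells. Readout: reporter mRNA by RT-PCR and capillary electrophoresis with fluorescence detection, 24 h post-dosing. Gain or loss of signal fitted relative to DMSO baseline.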
Sequence of Nuclear respiratory factor 1 (Homo sapiens) (Q16656 whole entry, looked up): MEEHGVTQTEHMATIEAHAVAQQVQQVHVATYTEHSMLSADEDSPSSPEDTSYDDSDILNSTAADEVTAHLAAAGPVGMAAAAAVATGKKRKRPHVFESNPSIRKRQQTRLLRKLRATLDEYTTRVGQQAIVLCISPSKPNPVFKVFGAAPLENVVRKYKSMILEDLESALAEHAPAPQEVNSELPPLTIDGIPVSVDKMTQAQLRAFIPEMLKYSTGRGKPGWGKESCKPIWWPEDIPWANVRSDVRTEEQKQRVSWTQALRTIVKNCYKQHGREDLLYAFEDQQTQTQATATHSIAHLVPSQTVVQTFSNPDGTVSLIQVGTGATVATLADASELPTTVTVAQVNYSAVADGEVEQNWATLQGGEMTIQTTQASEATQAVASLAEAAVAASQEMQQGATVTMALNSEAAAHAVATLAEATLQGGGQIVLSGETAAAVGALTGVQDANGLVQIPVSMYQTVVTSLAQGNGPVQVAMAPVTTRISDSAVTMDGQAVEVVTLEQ

A short description of test [9]: ATG_NFI_CIS: Attagene CIS-FACTORIAL HepG2 Assay for human Nuclear Factor I (NFI) (AID 2282989). Particulars: HepG2 cis-regulatory reporter, NFI response element transcription; actives raise or lower the signal. An outline of the steps: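 After transient transfection of HepG2 with cis-promoter reporter constructs and 24 h dosing, RNA is reverse-transcribed, amplified, 6-FAM end-labelled and HpaI-digested before capillary analysis. Bidirectional curve fitting against DMSO.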

Test [10] is described as follows: ATG_GAL4_TRANS: Attagene TRANS-FACTORIAL HepG2 Assay for GAL4 (Internal Marker) (AID 2282976; active means hit-call score of the fitted dose curve at least 0.9, where 1 is the maximum). Particulars: HepG2 Attagene TRANS GAL4 internal marker reporter. An outline of the steps:
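HepG2 cells transiently transfected with multiplexed GAL4-UAS reporter constructs were dosed for 24 h. Reporter mRNA was measured by RT-PCR, 6-FAM primer extension, HpaI digestion and capillary electrophoresis, and gain of signal was fitted relative to DMSO.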

For test [11], the target named is Glucocorticoid receptor (Homo sapiens) (UniProt P04150). The experiment in a line: ATG_GR_TRANS: Attagene TRANS-FACTORIAL HepG2 Assay for human Glucocorticoid Receptor (GR) (AID 2282978; active means hit-call score of the fitted dose curve at least 0.9, where 1 is the maximum;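 further: activators score as hits since higher reporter transcript over DMSO is fitted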). To be noted: HepG2 Attagene TRANS GR reporter, mRNA transcription. The gist of the method: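 Transient MRTU transfection of HepG2 (GAL4-UAS reporters, exogenous NR-GAL4 chimeras), 24 h dosing. Readout: reporter transcript via RT-PCR + capillary electrophoresis fluorescence. Positive direction vs DMSO baseline.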
Sequence of Glucocorticoid receptor (Homo sapiens) (P04150 whole entry, looked up, the tested form may be a part): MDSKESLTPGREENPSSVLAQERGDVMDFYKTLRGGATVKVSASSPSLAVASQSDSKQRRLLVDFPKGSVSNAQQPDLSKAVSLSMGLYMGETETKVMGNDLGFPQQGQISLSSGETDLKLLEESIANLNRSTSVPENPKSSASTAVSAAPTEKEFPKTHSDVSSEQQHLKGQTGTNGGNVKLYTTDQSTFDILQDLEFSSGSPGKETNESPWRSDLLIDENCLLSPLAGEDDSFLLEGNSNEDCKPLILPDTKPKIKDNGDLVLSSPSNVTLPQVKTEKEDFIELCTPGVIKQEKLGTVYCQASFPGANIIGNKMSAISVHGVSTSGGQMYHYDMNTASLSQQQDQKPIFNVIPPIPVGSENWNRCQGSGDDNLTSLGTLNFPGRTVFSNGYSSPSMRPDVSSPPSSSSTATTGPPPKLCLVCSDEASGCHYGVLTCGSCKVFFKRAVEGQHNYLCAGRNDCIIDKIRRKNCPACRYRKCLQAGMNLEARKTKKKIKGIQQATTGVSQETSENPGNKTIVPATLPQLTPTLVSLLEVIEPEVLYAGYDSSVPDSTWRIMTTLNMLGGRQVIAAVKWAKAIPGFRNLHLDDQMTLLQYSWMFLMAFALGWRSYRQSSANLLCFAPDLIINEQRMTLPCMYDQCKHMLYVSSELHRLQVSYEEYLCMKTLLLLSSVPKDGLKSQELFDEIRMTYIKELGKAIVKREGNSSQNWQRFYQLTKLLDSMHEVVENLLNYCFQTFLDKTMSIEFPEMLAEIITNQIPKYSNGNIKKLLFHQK

For test [12], the target named is Oxysterols receptor LXR-alpha (Homo sapiens) (UniProt Q13133). Nature of the test: ATG_LXRa_TRANS: Attagene TRANS-FACTORIAL HepG2 Assay for human Liver X Receptor alpha (LXRa) (AID 2282980; active means hit-call score of the fitted dose curve at least 0.9, where 1 is the maximum). Particulars: HepG2 Attagene TRANS reporter, LXRa transactivation. An outline of the steps: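 HepG2 cells were transiently transfected with multiplexed reporter units driven by chimeric LXRa–GAL4 fusion proteins, then dosed for 24 h. Reporter mRNA was quantified by RT-PCR, fluorescent labelling and capillary electrophoresis; gain of signal fitted against DMSO baseline.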
Sequence of Oxysterols receptor LXR-alpha (Homo sapiens) (Q13133 whole entry, looked up, the tested form may be a part): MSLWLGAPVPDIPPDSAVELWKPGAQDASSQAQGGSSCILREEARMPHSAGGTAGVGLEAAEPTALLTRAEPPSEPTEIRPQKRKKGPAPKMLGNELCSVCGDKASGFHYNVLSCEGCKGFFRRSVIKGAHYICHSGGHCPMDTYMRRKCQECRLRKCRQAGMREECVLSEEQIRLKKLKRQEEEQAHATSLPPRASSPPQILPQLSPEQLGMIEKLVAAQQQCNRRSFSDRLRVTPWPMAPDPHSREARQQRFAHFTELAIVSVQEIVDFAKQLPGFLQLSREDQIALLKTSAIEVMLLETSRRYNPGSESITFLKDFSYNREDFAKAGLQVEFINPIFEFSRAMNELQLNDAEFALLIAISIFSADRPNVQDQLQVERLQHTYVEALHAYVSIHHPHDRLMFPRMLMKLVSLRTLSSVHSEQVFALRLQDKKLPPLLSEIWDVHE

Test [13] is described as follows: ATG_M_19_TRANS: Attagene TRANS-FACTORIAL HepG2 Assay for M19 Transcription Factor (Internal Marker) (AID 2282974; active means hit-call score of the fitted dose curve at least 0.9, where 1 is the maximum). To be noted: HepG2 Attagene TRANS-FACTORIAL M19 internal marker reporter. An outline of the steps: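 24 h chemical exposure of transiently transfected HepG2 (MRTU library). RNA → oligo(dT) RT → PCR → 6-FAM labelling → HpaI cut → CE fluorescence. Positive-direction fit vs DMSO baseline; background internal-marker readout.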

For test [14], the target named is Oxysterols receptor LXR-beta (Homo sapiens) (UniProt P55055). The experiment in a line: ATG_LXRb_TRANS: Attagene TRANS-FACTORIAL HepG2 Assay for human Liver X Receptor beta (LXRb) (AID 2282981; active means hit-call score of the fitted dose curve at least 0.9, where 1 is the maximum). Particulars: HepG2 Attagene TRANS GAL4-LXRb reporter, mRNA. An outline of the steps: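 Gain-of-signal mRNA reporter endpoint, DMSO as negative control. Transiently transfected HepG2 cells carrying the NR-Gal4 chimera and GAL4-UAS reporter units were treated 24 h; transcripts quantified by RT-PCR and capillary electrophoresis fluorescence.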
Sequence of Oxysterols receptor LXR-beta (Homo sapiens) (P55055 whole entry, looked up, the tested form may be a part): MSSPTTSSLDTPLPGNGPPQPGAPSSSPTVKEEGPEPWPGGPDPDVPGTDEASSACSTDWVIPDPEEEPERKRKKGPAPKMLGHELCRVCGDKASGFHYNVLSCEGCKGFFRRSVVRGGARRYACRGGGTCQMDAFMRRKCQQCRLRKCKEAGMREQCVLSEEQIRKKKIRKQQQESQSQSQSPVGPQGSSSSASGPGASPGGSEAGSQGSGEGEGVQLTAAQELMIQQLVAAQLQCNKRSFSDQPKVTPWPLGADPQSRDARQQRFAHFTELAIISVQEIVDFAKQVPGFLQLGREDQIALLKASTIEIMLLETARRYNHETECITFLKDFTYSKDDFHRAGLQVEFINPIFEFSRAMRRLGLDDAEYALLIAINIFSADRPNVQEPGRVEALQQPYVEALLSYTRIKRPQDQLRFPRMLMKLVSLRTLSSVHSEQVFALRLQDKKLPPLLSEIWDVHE

Test [15] has as its target Transcriptional activator Myb (Homo sapiens) (UniProt P10242). Nature of the test: ATG_Myb_CIS: Attagene CIS-FACTORIAL HepG2 Assay for human Myeloblastosis (Myb) Proto-Oncogene Transcription Factor (AID 2282986). Particulars: HepG2 Attagene CIS-FACTORIAL Myb reporter transcription; actives raise or lower the signal. The gist of the method: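 HepG2, transient MRTU transfection (cis-element promoters, endogenous TF activity), 24 h compound exposure. Readout: reporter mRNA via RT-PCR, 6-FAM labeling, HpaI digest, capillary electrophoresis. Gain/loss fit vs DMSO.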

Test [16] has as its target Myc proto-oncogene protein (Homo sapiens) (UniProt P01106). Nature of the test: ATG_Myc_CIS: Attagene CIS-FACTORIAL HepG2 Assay for human Myelocytomatosis (Myc) Proto-Oncogene Transcription Factor (AID 2282990). Particulars: HepG2, Attagene cis-reporter transcription factor activity; actives raise or lower the signal. The gist of the method: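 Fluorescence intensity of reporter-specific cDNA fragments, separated by capillary electrophoresis, gives the signal. Transfected HepG2 cells carrying cis-promoter reporter constructs are incubated with compound for 24 h; DMSO serves as baseline.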

The target in test [17] is Nuclear receptor subfamily 4 group A member 2 (Homo sapiens) (UniProt P43354). The experiment in a line: ATG_NURR1_TRANS: Attagene TRANS-FACTORIAL HepG2 Assay for human Nuclear Receptor Related Protein 1 (NURR1) (AID 2282985; active means hit-call score of the fitted dose curve at least 0.9, where 1 is the maximum). Particulars: HepG2 Attagene TRANS reporter, mRNA readout. The gist of the method: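 HepG2 / transient MRTU transfection / 24 h compound exposure / RT-PCR + CE fluorescence of reporter mRNA / gain-of-signal vs DMSO.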
Sequence of Nuclear receptor subfamily 4 group A member 2 (Homo sapiens) (P43354 whole entry, looked up): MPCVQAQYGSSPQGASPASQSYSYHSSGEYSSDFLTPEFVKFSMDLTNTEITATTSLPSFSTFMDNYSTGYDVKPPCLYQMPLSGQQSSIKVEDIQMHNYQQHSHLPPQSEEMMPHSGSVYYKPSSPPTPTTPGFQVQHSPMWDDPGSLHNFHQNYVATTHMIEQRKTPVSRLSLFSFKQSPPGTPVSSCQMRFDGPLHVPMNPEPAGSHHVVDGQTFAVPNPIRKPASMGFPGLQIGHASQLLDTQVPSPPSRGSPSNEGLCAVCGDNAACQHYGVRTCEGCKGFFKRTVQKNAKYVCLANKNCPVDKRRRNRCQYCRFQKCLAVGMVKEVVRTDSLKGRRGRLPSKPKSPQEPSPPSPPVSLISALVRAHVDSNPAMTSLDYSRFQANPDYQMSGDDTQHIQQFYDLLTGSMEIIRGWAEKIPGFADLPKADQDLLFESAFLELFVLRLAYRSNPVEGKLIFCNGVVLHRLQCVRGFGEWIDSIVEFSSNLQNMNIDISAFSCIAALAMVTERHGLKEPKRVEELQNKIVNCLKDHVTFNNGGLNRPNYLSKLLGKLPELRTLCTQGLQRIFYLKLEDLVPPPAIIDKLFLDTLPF

In test [18] the target is Estrogen-related receptor gamma (Homo sapiens) (UniProt P62508). The experiment in a line: ATG_ERRg_TRANS: Attagene TRANS-FACTORIAL HepG2 Assay for human Estrogen-Related Receptor gamma (ERRg) (AID 2282977; active means hit-call score of the fitted dose curve at least 0.9, where 1 is the maximum;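 further: hits increase reporter signal over DMSO so potencies reflect activators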). To be noted: HepG2 Attagene TRANS reporter, ERRg transactivation. The gist of the method: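 Transient HepG2 transfectants, 24 h compound exposure, GAL4-UAS reporter mRNA by RT-PCR/6-FAM labelling/capillary electrophoresis; positive direction vs DMSO.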

Structures are written as SMILES. Records with an inconclusive call do not appear. The source made the active and inactive calls. How the source made its calls, unless noted: active means hit-call score of the fitted dose curve at least 0.9, where 1 is the maximum; inactive means score below 0.9.

Sequence of Myc proto-oncogene protein (Homo sapiens) (P01106 whole entry, looked up, the tested form may be a part): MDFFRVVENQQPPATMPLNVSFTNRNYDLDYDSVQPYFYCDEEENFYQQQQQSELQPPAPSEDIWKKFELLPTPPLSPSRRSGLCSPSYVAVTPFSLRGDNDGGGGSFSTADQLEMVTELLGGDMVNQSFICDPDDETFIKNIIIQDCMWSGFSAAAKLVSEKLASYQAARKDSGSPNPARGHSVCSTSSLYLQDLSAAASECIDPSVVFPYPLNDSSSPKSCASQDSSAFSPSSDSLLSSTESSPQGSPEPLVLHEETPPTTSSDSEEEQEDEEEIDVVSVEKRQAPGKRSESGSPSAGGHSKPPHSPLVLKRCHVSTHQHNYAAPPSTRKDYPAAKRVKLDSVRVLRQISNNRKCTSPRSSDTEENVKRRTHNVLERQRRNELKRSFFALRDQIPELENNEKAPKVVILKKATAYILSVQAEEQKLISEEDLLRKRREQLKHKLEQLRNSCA
Sequence of Transcriptional activator Myb (Homo sapiens) (P10242 whole entry, looked up): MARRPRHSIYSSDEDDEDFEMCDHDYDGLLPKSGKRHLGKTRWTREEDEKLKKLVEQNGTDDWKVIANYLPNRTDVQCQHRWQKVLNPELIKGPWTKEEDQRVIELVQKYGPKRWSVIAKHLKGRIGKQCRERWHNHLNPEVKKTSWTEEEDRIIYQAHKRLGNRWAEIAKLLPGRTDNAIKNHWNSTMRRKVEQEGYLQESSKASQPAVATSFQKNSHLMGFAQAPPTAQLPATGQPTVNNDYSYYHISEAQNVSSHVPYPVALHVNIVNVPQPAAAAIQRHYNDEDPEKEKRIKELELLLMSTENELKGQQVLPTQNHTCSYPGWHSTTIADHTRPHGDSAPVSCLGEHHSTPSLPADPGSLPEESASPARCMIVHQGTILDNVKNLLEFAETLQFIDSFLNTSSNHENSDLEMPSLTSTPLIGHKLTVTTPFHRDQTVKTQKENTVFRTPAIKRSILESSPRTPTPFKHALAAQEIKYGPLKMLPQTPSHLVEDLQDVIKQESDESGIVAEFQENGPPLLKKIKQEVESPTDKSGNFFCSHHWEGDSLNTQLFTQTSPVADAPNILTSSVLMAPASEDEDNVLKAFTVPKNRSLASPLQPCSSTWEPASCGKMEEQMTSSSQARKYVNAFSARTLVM
Sequence of Bile acid receptor (Homo sapiens) (Q96RI1 whole entry, looked up, the tested form may be a part): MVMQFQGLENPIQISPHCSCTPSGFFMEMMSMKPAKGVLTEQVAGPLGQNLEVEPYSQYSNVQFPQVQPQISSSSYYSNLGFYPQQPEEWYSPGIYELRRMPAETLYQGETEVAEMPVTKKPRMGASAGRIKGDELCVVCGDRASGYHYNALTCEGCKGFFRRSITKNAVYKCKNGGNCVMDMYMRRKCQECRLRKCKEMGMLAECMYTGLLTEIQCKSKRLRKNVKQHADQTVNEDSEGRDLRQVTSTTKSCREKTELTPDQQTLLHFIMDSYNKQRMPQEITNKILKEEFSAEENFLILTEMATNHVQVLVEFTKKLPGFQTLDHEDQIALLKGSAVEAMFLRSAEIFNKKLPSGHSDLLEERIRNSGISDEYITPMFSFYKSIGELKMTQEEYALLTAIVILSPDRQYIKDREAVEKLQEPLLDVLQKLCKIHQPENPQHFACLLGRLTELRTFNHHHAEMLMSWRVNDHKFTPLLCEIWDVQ

For `CCCCCCCCCCCCCCCO`, the result in test [1], in [2], in test [3], in [4], in test [5] and in [6] was inactive. Moreover, the outcome in test [7], in test [8] and in [9] was inactive.
As for `O=C1CCC(N2C(=O)c3ccccc3C2=O)C(=O)N1` (configuration not stated), the outcome in [1], in test [2], in test [4], in test [10], in test [11] and in test [12] was inactive. For the same compound, the result in test [6], in [7], in [8] and in test [9] was inactive.
`Nc1ccc(Nc2ccccc2)cc1`: the result in test [1], in test [2], in test [4], in [13], in [14] and in [15] was inactive. Moreover, the result in test [8], in [9] and in test [16] was inactive.
Consider `COCCOc1cc2cc(C(=O)NC3CCN(C(C)C)CC3)n(CC(=O)Nc3ccc(Cl)cn3)c2cn1`, for which the outcome in [1], in test [2], in test [11], in test [5], in [12] and in [6] was inactive. Also, the call in test [7], in [8] and in test [9] was inactive. The AC50 – broadly, the concentration giving half of the maximal activity seen – was 124 µM (active) in [3] and 100 µM (active) in [4].
Consider `CCOCCO`, for which the outcome in test [1], in test [2], in [3], in [4], in [11] and in test [6] was inactive. Further, the compound was classed as inactive in [15], in test [8], in test [9] and in [16].
Turning to `CC1(C)C(=O)N(Br)C(=O)N1Br`, the compound was called inactive in test [1], in test [2], in test [3], in test [4], in [5] and in test [6]. In addition, the outcome in [8] and in test [9] was inactive.
With `CC(C)=CCCC(C)=CC=O`, the compound was classed as inactive in test [1], in test [2], in test [4], in test [11], in [12] and in [6]. Further, the call in test [7], in [15], in [8], in [9] and in test [16] was inactive. In addition, the half-maximal activity concentration (AC50) in test [3] is 22.2 µM (active).
Consider `COC(=O)c1ccccc1O`, for which the call in test [1], in test [2], in [4], in test [6], in [7] and in test [8] was inactive. The result in test [9] was inactive. Further, the results for the AC50 in [3], in [12] and in test [14] were 26.4 µM (active), 25.8 µM (active) and 25.5 µM (active), respectively.
Consider `O=P(OC(CCl)CCl)(OC(CCl)CCl)OC(CCl)CCl`, for which the compound was classed as inactive in test [1], in test [2], in test [10], in [12], in [6] and in test [7]. For the same compound, in [8], the result was inactive. The AC50 in test [3] is 3.53 µM (active); in test [4], 100 µM (active); in test [17], 32 µM (active); in test [9] it was 187 µM (active); in test [16], 143 µM (active).
With `O=c1[nH]c2ccc(S(=O)CCN3CCC(Cc4ccc(F)cc4)CC3)cc2o1` (configuration not stated), the compound was called inactive in [1], in test [2], in [10], in [18], in test [11] and in test [14]. Also, the compound was called inactive in test [6], in test [15] and in test [8]. Further, the AC50 in test [3] is 55.1 µM (active); in test [4] it was 71.1 µM (active); in [9] it was 100 µM (active).
Turning to `O=C(O)c1cccc(Oc2ccccc2)c1`, the outcome in test [1], in test [2], in test [3], in test [4], in test [10] and in test [11] was inactive. Besides, the call in test [6], in test [8], in test [9] and in [16] was inactive.
As to `CC(C)=CCCC(C)CCO` (configuration not stated), the compound was called inactive in test [1], in [2], in [4], in test [13], in [6] and in test [7]. Also, the result in [15], in test [8] and in test [9] was inactive.
